Compound activity (PubChem)
Rows were chosen to be rich in hits. Some 7.8% of all compounds tested hit in one or more screens of this group.
HCV inhibitor: qHTS Assay for Inhibitors of Hepatitis C Virus (HCV). Huh7.5.1 HCVcc-Cre infection, luciferase reporter, 44 h. Potency, µM (series often up to 41.8 µM), for the others: at the highest dose activity change, negative = inhibition, hits mostly inhibitors. actives 3.4% (n = 340,000); active means well fitted inhibition curve with a large enough effect; inconclusive means small, poorly fitted or top-dose-only effect, or another doubt; inactive means no such curve, though single readings can be large or run the other way; further: potency means the concentration at half of the fitted maximal effect
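Whole-lifecycle infectious HCVcc-Cre system; cells 1,000/well, compound then virus (~0.5 moi) added 4 h after plating, 44 h culture. Luciferase read 15 sec following 15 min substrate incubation, room temp.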
HCMV antiviral: qHTS Assay for inhibitors of the human cytomegalovirus (HCMV). actives 4.5% (n = 410,000). activity change, negative = inhibition, % at 57.5 µM. HFF cells, HCMV-luciferase reporter, 72 h; hits give low values; in the data active means activity change below about -60%; inconclusive means no clear call, values can overlap the other calls; inactive means above about -39%
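Luciferase read-out from HCMV-luciferase-infected HFFs (MOI 1 PFU/cell) 72 h post infection at 37C; compounds added after 16 h cell attachment; activity normalized between buffer-only basal and Salinomycin (10uM) inhibitor controls.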
VACV Venus inh: qHTS for Stage-Specific Inhibitors of Vaccinia Orthopoxvirus: Venus Reporter Primary qHTS; Potency, µM (doses to about 36.5 µM), for inactives: at the highest dose activity change, negative = inhibition, usual class: inhibitors; Vaccinia virus Venus reporter expression, fluorescence; actives 0.46% (n = 330,000); calls by dose curve; tested in A549 cells; further: potency means the concentration at half of the fitted maximal effect; nearly all actives have a fitted effect of over 30% in size
Vaccinia mCherry: qHTS for Stage-Specific Inhibitors of Vaccinia Orthopoxvirus: mCherry Reporter Primary qHTS; Potency, µM (doses to about 36.5 µM), without a hit: top-dose activity change, negative = inhibition, hits mostly inhibitors; actives 0.63% (n = 310,000); Vaccinia virus mCherry reporter infection, fluorescence; calls by dose curve; tested in A549 cells; further: potency means the concentration at half of the fitted maximal effect; nearly all actives have a fitted effect of over 35% in size
Lassa entry inh: qHTS for Inhibitors of binding or entry into cells for Lassa Virus | Lassa virus pseudotype entry inhibition, cell reporter | actives 1.2% (n = 300,000) | AID 540256, 2011 | Potency, µM (titrated, usually from 37.9 µM), for inactives: top-dose activity change, negative = inhibition, hits mostly inhibitors; calls by dose curve; tested in HEK293 cells; further: potency means the concentration at half of the fitted maximal effect; nearly all actives have a fitted effect of over 50% in size
Marburg entry inh: qHTS for inhibitors of binding or entry into cells for Marburg Virus; Marburg virus pseudotyped entry inhibition, cell reporter; actives 1.8% (n = 300,000); Potency, µM (doses to about 37.8 µM), without a hit: top-dose activity change, negative = inhibition, usual class: inhibitors; calls by dose curve; tested in HEK293 cells; further: potency means the concentration at half of the fitted maximal effect
Starred values were filed as active, the others as inactive; i = inactive; ? = inconclusive; nt = no result given; + = active, no number; ! = a repeat was not active; [ ] = remark or other dose. On the % scale 0 is the no-effect control and ±100 the full control effect.

SMILES	HCV inhibitor	HCMV antiviral	VACV Venus inh	Vaccinia mCherry	Lassa entry inh	Marburg entry inh
CCCCCc1c2c(cc(O)c1C(=O)O)OC(=O)c1cc(C(=O)CCCC)c(OC)cc1O2	0.501µM*	6.4	-7.9%	-10.4%	nt	nt
CCOc1ccc(Nc2nc3cc(S(=O)(=O)N(CC)CC)ccc3o2)cc1	10µM*	nt	?	?	?	?
CCc1cc(C(=O)NNC(=S)NC(C)c2ccccc2)cs1 (stereo not drawn)	0.7%	-73.1*	nt	nt	-13.9%	-16.1%
COc1ccccc1CCNCc1ccc(OC)c(OCc2ccccc2)c1	10µM*	?	nt	nt	?	?
COc1cc(CNCCc2ccccc2)ccc1OCC(=O)NC(C)(C)C	-23.5%	-19.9	-15.3%	i	-10.3%	11.2µM*
COc1ccc(-c2nc3c(c(=O)[nH]c(=O)n3Cc3ccccc3)n2Cc2ccccc2)cc1	12.6µM*	?	nt	nt	?	?
COc1ccc(N2C(=O)CC(Cc3ccccc3)C2=O)cc1 (stereo not drawn)	6.8%	5.9	nt	nt	3.5%	8.6%
CCN(CC)S(=O)(=O)c1ccc2oc(Nc3ccc(OC)cc3)nc2c1	?	-37.5	-12.7%	?	-21.4%	-17.4%
CCc1cc(C(=O)/C=C/c2cc3c(cc2C)OCCO3)c(O)cc1O	nt	nt	-27.8%	-31.7%	nt	nt
Cc1ncc2c(c1CNC(=O)c1cncs1)CCN(C(=O)c1ccsc1)C2	nt	nt	-8.7%	-13.6%	nt	nt
Cc1cc(C)c2c(CN3CCN(Cc4ccccc4)CC3)cc(=O)oc2c1	?	-61.7*	nt	nt	nt	nt
CCc1ccc(S(=O)(=O)c2nnn3c2nc(N2CCCC2)c2sccc23)cc1	nt	19.1	-5.2%	-6.5%	19.9%[46.1 µM]	nt
CC(C)(C)[C@H](N)C(=O)N[C@H]1CCC2C3CC=C4C[C@@H](O)CC[C@]4(C)C3CC[C@@]21C (stereo partly drawn)	11.2µM*	-99.3*	?	?	?	?
O=C(CSc1oc(-c2ccc(F)cc2)nc1S(=O)(=O)c1ccccc1)NCC1CCCO1 (stereo not drawn)	-7.7%	-63.6*	-11.5%	-14.5%	-19.9%	?
CCCCN(CCCC)c1ccc(C=Nc2ccc(/C=C/c3ccnc4ccccc34)cc2)cc1C	nt	nt	-14.3%	-17.4%	nt	nt
O=[N+]([O-])c1ccc(S(=O)(=O)N2CCN(c3nc(-c4cccs4)nc4ccccc34)CC2)cc1	nt	nt	-11.8%	-15.5%	nt	nt
Fc1ccc(CN(C2=NCCN2)c2c(Cl)cccc2Cl)cc1	nt	nt	nt	nt	?	18.3µM*
CC(C)C[C@H]1CNC(=S)N1C[C@H]1CCCN1C[C@H](Cc1ccccc1)N1C[C@H](Cc2ccc(O)cc2)N(CC2CCCCCC2)C1=S	nt	-83.9*	?	-24.3%	nt	nt
C=Cn1ccnc1P(=S)(c1ccc(Cl)cc1)c1nccn1C=C	1.4%	-75.9*	-10.0%	-7.8%	18.8%[46.1 µM]	-1.8%[46.1 µM]
CN(Cc1ccccc1)C(=O)COC(=O)c1ccccc1NS(=O)(=O)c1cccc(N)c1	-2.2%	30.2	-5.8%	-20.9%	-6.8%	-5.6%
O=C(Nc1ccc(Br)cc1)c1cccc(S(=O)(=O)Nc2cnc3ccccc3c2)c1	?	-23.8	?	?	?	2.82µM*
O=C(Nc1n[nH]c2cc(-c3cc(F)ccc3F)ccc12)C1CC1	nt	nt	nt	nt	25µM*	nt
CN(C)S(=O)(=O)c1ccc(C(=O)NCCN2C(=O)S/C(=C\c3cccnc3)C2=O)cc1	-8.6%	34.7	-3.8%	-1.8%	2.0%	15.0%[46.1 µM]
Cc1cc(N2CCN(Cc3ccccc3)CC2)n2nc(C)c(-c3ccccc3)c2n1	?	?	nt	nt	-6.1%	-1.6%
CCOC(=O)N1CCN(c2ccc(F)cc2[N+](=O)[O-])CC1	3.4%	?	-25.0%	-19.1%	-11.1%	-27.7%
SMILES	HCV inhibitor	HCMV antiviral	VACV Venus inh	Vaccinia mCherry	Lassa entry inh	Marburg entry inh
CCOC(=O)Cc1csc(NC(=O)C2C3C=CC(C3)C2C(=O)O)n1 (stereo not drawn)	0.1%	-101.5*	-11.2%	nt	21.9%	7.3%[46.1 µM]
COc1ccc(-c2nc(NC(=O)C3CC(=O)N(c4ccc5c(c4)OCCO5)C3)sc2C)cc1 (stereo not drawn)	?	-96.1*	?	?	?	?
CC(C)C[C@H]1CNC(=S)N1CC1CCCN1C[C@H](CC(C)C)N1C[C@H](Cc2ccc(O)cc2)N(CC2CCCCCC2)C1=S (stereo partly drawn)	24.7%	-101.7*	28.2µM*	?	nt	nt
O=[N+]([O-])c1ccc(Nc2c3ccccc3nc3ccccc23)cc1	-9.0%	-90.1*	?	?	-26.2%	?
Cc1ccc2nc(-c3ccc(NS(=O)(=O)c4ccc(F)cc4)cc3)sc2c1	?	-94.4*	-23.2%	-22.1%	?	?
CN(C)C(=O)CCc1ccc2c3c([nH]c2c1)[C@]1(CCC2CCCC2)[C@@H](C(=O)N2CCOCC2)C[C@H](CC(=O)NCCN2CCOCC2)C(=O)N1CC3	0.316µM*	-18.5	-8.0%	-11.3%	nt	nt
COc1ccc(NS(=O)(=O)c2ccc3c(c2)Cc2ccccc2-3)cn1	2.82µM*	-13.9	-18.0%	-10.0%	-9.0%	-21.9%
COC(=O)c1ccc2nc(NC(=O)C(C)(C)C)sc2c1	?	-62.8*	-8.3%	i	1.12µM*	?
O=C(NCCc1ccccc1)c1ccc2c(c1)N(Cc1ccc(F)cc1Cl)C(=O)CS2	nt	-15.8	-0.5%	-3.2%	5.4%[46.1 µM]	?
Cn1c(-c2ccc(F)cc2)cnc1NCc1ccccc1	-2.4%	-1.0	nt	nt	9.2%	23.1µM*
O=C(N/N=C/c1ccccn1)c1ccco1	15.2%	-1.0	nt	nt	-17.4%	23.4%
Cc1ccc(O)c(C(=O)c2cnn(C(=O)COc3ccc(Cl)cc3)c2)c1	-0.8%	-60.8*	-0.1%	-4.3%	-15.3%	-1.1%
O=C1N=C(N2CCN(c3ccccc3)CC2)S/C1=C\c1cn[nH]c1-c1ccccc1	0.4%	-12.4	-3.0%	-17.1%	1.6%	?
O=C1c2cccc3cccc(c23)C(=O)N1c1nccs1	14.9%	-22.2	nt	nt	11.4%	?
Cc1nc2c(c(=O)c3ccccc3n2C)c(=O)n1C1CCCCCC1	?	-17.0	-14.3%	-16.1%	14.9%	?
COC(=O)COc1ccc2oc(=O)cc(-c3cc4ccccc4o3)c2c1	-4.1%	40.8	nt	nt	nt	nt
COc1ccc(C)cc1NC(=O)NC(C)c1ccncc1 (stereo not drawn)	-24.0%	-9.1	nt	nt	nt	nt
CC(=O)c1cccc(S(=O)(=O)Nc2ccc3nc(C)sc3c2)c1	-18.8%	?	-8.4%	i	-0.9%	-28.8%
CCOC(=O)[C@]12Cc3cc(OC)ccc3[C@H]1N(Cc1ccccc1)C(=O)c1cc(OC)ccc12	nt	6.2	-6.6%	-10.2%	nt	nt
COc1ccc(OC)c(CCNC(=O)c2csc3c2CCCCC3)c1	nt	-62.3*	1.3%	-11.3%	nt	?
CN1CCN(c2cc(N3CCCC3)c([N+](=O)[O-])cc2F)CC1	?	-27.0	-23.5%	-23.2%	2.6%	10.8%[46.1 µM]
